Experimental findings from PubChem BioAssay (NCI) are described below.

Compounds without any hit were thinned out: in the full panel of roughly 83,000, 20% have a hit.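 Method: cells in 96-well plates; compound added at one concentration; 48 h incubation; percent growth measured; values under 10 scored active.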 A number with no mark means an inactive call. Calls of active or inactive are those of the source.

For one test, the system named is OVCAR-4 ovarian. Kind of test: NCI-60 one-dose screen, 48 h (100 = growth as untreated, 0 = no growth, -100 = all killed). The settings on record: 10 µM.
Take `CCc1ccc(-c2ccc(-n3nc(C)c4c(N)nc(Cc5ccccc5)nc43)cc2)cc1`: the growth is 63.9%. With `O=C(Nc1ccc(F)cc1)c1cc2ccccc2cc1O`, the growth was 57.8%.

Take `Nc1nccc(OCCO)n1`: the growth was 109%.

Take `O=C(CCCCNC(=O)c1nc(-c2ccccc2)n(-c2ccccc2)n1)NO`: the growth was 90.6%. Regarding `COc1cc(-c2nn(-c3ccc(NC(=O)NCCNS(=O)(=O)c4ccc(F)cc4)cc3)cc2-c2ccncc2)ccc1Cl`, the growth is 41.8%. Turning to `O=C(Nc1ccc2c(O)cc(S(=O)(=O)O)cc2c1)c1ccc([N+](=O)[O-])cc1`, the growth is 103%.

Consider `COC(=O)C1(O)NC(=C(C#N)C#N)C(C#N)=C1C(=O)c1ccc(OC)c(OC)c1` (stereo not given), for which the growth was 118%. In the case of `C=CCn1c(SCC(=O)Nc2ccc(C(=O)/C=C/c3ccc(OC)cc3)cc2)nnc1-c1ccc(OC)c(OC)c1`, the growth was 73.8%.

Turning to `COc1cc(NC(=O)Nc2cnc(Nc3ccc(N4CCOCC4)cc3)nc2Oc2cccc(OC)c2)cc(OC)c1`, the growth was 13.7%. Turning to `O=C(CCl)Nc1ccc(Cc2ccc(NC(=O)CCl)cc2)cc1`, the growth is 27%.

Take `Cc1nn(-c2ccc(-c3ccc(OC(F)(F)F)cc3)cc2)c2nc(Cc3ccccc3)nc(N)c12`: the growth was 4.27% (active). With `O=C(Nc1nc(-c2ccccc2)nc2c1sc(=S)n2-c1ccccc1)C(F)(F)F`, the growth is 92.3%. On to `O=C(CSc1nnc(-c2ccc(Cl)cc2)o1)Nc1ccc(C(=O)/C=C/c2ccc(Cl)cc2)cc1`, for which the growth was 89.3%. Same read-out and setting: the same measure for `CN(C)CCN(Cc1ccccc1)c1ccc2ccccc2n1`: 97.4%; for `CCN(CC)CCOc1cccc2c1C(=O)c1cccc(OCCN(CC)CC)c1C2=O`: 45.9%; for `O=C(NCCCNS(=O)(=O)c1ccc(Cl)cc1)Nc1ccc(-n2cc(-c3ccncc3)c(-c3ccc(Cl)c(O)c3)n2)cc1`: 44.2%. Regarding `NC(N)=N/N=C(\c1ccccc1)C(O)c1ccccc1` (stereo not given), the growth is 105%. Same read-out and setting: in the case of `N#CC1=C(N)Oc2cc(N)ccc2C1c1cccnc1` (stereo not given) it was 80.3%; in that of `COc1cc(C)ccc1Oc1nc(Nc2ccc(N3CCOCC3)cc2)ncc1NC(=O)Nc1cc(C(F)(F)F)cc(C(F)(F)F)c1`, 66.3%; in that of `COc1ccc(/C=C2\CCCC3C2=Nc2ccccc2NC3c2ccc(OC)cc2)cc1` (stereo not given), 77.5%. On the same count and under the same terms, the same measure for `CCN(CC)CC(=O)N(CC)c1ccc(C)c(Cl)c1`: 107%; for `O=C(CC(CC(=O)c1ccccc1)c1ccccc1O)c1ccccc1`: 91.2%; for `C=C(C)[C@@H]1CC[C@]2(COCCC#N)CC[C@]3(C)[C@H](CC[C@@H]4[C@@]5(C)Cc6c([nH]c7ccccc67)C(C)(C)[C@@H]5CC[C@]43C)[C@@H]12`: 88.5%. `Fc1ccc2[nH]cc(-c3nc(-c4ccsc4)cs3)c2c1`: the growth is 101%.

`COc1cc(-c2nn(-c3cccc(NC(=O)CCN4CCN(Cc5ccccc5)CC4)c3)cc2-c2ccncc2)ccc1Cl`: the growth is 36.2%. `Cc1cc(=O)n2nnc3cc(Cl)c(Cl)cc3n12`: the growth is 92.1%. On the same count and under the same terms, the same measure for `O=C(/C=C/C=C/c1c(C2CC2)nc2ccccc2c1-c1ccc(F)cc1)c1cccs1`: 24%. In the case of `CCNCC(=O)Nc1ccc(C(=O)OCC)cc1`, the growth was 102%. With `S=C(NCc1ccccc1)NCc1ccccc1`, the growth was 102%.

For `NNC(=O)Oc1c(Cl)cc(Cl)cc1[N+](=O)[O-]`, the growth is 113%. The same measure, in the same setting: in the case of `CN1CCN(CCC(=O)Nc2cccc(-n3cc(-c4ccncc4)c(-c4ccc(Cl)c(O)c4)n3)c2)CC1` it was 56%; in that of `O=S(=O)(O)c1cccc(Nc2ccc3ccccc3c2)c1`, 99%; in that of `CCN(CC)CCOc1ccc2c(c1O)C(=O)c1ccccc1C2=O`, 85.5%. Same read-out and setting: in the case of `S=C(SSC(=S)N(c1ccccc1)c1ccccc1)N(c1ccccc1)c1ccccc1` it was 113%. On the same count and under the same terms, the same measure for `CN1CCN(CC(=O)Nc2cccc(-n3cc(-c4ccncc4)c(-c4ccc(Cl)c(O)c4)n3)c2)CC1`: 59.8%.

In a further test the test system is SK-OV-3 ovarian. Described as above. The settings on record: 10 µM.
As to `CCc1ccc(-c2ccc(-n3nc(C)c4c(N)nc(Cc5ccccc5)nc43)cc2)cc1`, the growth is 62.8%.

On to `O=C(Nc1ccc(F)cc1)c1cc2ccccc2cc1O`, for which the growth was 52.2%. As to `Nc1nccc(OCCO)n1`, the growth is 102%. As to `O=C(CCCCNC(=O)c1nc(-c2ccccc2)n(-c2ccccc2)n1)NO`, the growth was 13.2%. `COc1cc(-c2nn(-c3ccc(NC(=O)NCCNS(=O)(=O)c4ccc(F)cc4)cc3)cc2-c2ccncc2)ccc1Cl`: the growth was 18.1%. As for `O=C(Nc1ccc2c(O)cc(S(=O)(=O)O)cc2c1)c1ccc([N+](=O)[O-])cc1`, the growth was 82.7%. In the case of `COC(=O)C1(O)NC(=C(C#N)C#N)C(C#N)=C1C(=O)c1ccc(OC)c(OC)c1` (stereo not given), the growth is 98.6%. As to `C=CCn1c(SCC(=O)Nc2ccc(C(=O)/C=C/c3ccc(OC)cc3)cc2)nnc1-c1ccc(OC)c(OC)c1`, the growth is 98%. Still for that read-out and setting: the same measure for `COc1cc(NC(=O)Nc2cnc(Nc3ccc(N4CCOCC4)cc3)nc2Oc2cccc(OC)c2)cc(OC)c1`: 42.2%. Same read-out and setting: in the case of `O=C(CCl)Nc1ccc(Cc2ccc(NC(=O)CCl)cc2)cc1` it was 61.7%; in that of `Cc1cc(SCc2ccccc2)nc(N)n1`, 108%. For `Cc1nn(-c2ccc(-c3ccc(OC(F)(F)F)cc3)cc2)c2nc(Cc3ccccc3)nc(N)c12`, the growth was 56.9%.

Consider `O=C(Nc1nc(-c2ccccc2)nc2c1sc(=S)n2-c1ccccc1)C(F)(F)F`, for which the growth is 91.6%. Turning to `S=c1cnc2ccccc2[nH]1`, the growth is 96%. Same read-out and setting: the same measure for `O=C(CSc1nnc(-c2ccc(Cl)cc2)o1)Nc1ccc(C(=O)/C=C/c2ccc(Cl)cc2)cc1`: 90.6%; for `CN(C)CCN(Cc1ccccc1)c1ccc2ccccc2n1`: 97.2%. The same measure, in the same setting: the same measure for `CCN(CC)CCOc1cccc2c1C(=O)c1cccc(OCCN(CC)CC)c1C2=O`: 33.8%.

Turning to `O=C(NCCCNS(=O)(=O)c1ccc(Cl)cc1)Nc1ccc(-n2cc(-c3ccncc3)c(-c3ccc(Cl)c(O)c3)n2)cc1`, the growth was 68.8%.

Regarding `C1CN(CC2CCC(CN3CCOCC3)O2)CCO1` (stereo not given), the growth was 90.2%.

Regarding `NC(N)=N/N=C(\c1ccccc1)C(O)c1ccccc1` (stereo not given), the growth was 94.2%. Turning to `N#CC1=C(N)Oc2cc(N)ccc2C1c1cccnc1` (stereo not given), the growth was 93.7%.

With `CCOC(=O)c1cc(C(=O)c2cc(OC)cc(OC)c2)n2nc(C)ccc12`, the growth was 6.35% (active). Still for that read-out and setting: the same measure for `COc1cc(C)ccc1Oc1nc(Nc2ccc(N3CCOCC3)cc2)ncc1NC(=O)Nc1cc(C(F)(F)F)cc(C(F)(F)F)c1`: 101%; for `COc1ccc(/C=C2\CCCC3C2=Nc2ccccc2NC3c2ccc(OC)cc2)cc1` (stereo not given): 89.3%. Take `CCN(CC)CC(=O)N(CC)c1ccc(C)c(Cl)c1`: the growth is 93.1%. Take `O=C(CC(CC(=O)c1ccccc1)c1ccccc1O)c1ccccc1`: the growth was 94.5%.

Take `C=C(C)[C@@H]1CC[C@]2(COCCC#N)CC[C@]3(C)[C@H](CC[C@@H]4[C@@]5(C)Cc6c([nH]c7ccccc67)C(C)(C)[C@@H]5CC[C@]43C)[C@@H]12`: the growth was 100%. Same read-out and setting: in the case of `Fc1ccc2[nH]cc(-c3nc(-c4ccsc4)cs3)c2c1` it was 80.5%; in that of `COc1cc(-c2nn(-c3cccc(NC(=O)CCN4CCN(Cc5ccccc5)CC4)c3)cc2-c2ccncc2)ccc1Cl`, 22.3%; in that of `Cc1cc(=O)n2nnc3cc(Cl)c(Cl)cc3n12`, 85.2%. Turning to `O=C(/C=C/C=C/c1c(C2CC2)nc2ccccc2c1-c1ccc(F)cc1)c1cccs1`, the growth was 42.6%.

For the compound `CC(=O)[C@H]1CC[C@]2(C)[C@@H]1CC[C@@H]1[C@@]3(C)CC(CCC#N)(CCC#N)C(=O)C(C)(C)[C@@H]3CC[C@]12C`, the growth was 103%.

With `CCNCC(=O)Nc1ccc(C(=O)OCC)cc1`, the growth is 99.8%. Regarding `S=C(NCc1ccccc1)NCc1ccccc1`, the growth is 99.2%. Same read-out and setting: in the case of `NNC(=O)Oc1c(Cl)cc(Cl)cc1[N+](=O)[O-]` it was 102%. Take `CN1CCN(CCC(=O)Nc2cccc(-n3cc(-c4ccncc4)c(-c4ccc(Cl)c(O)c4)n3)c2)CC1`: the growth is 46.2%. On the same count and under the same terms, in the case of `O=S(=O)(O)c1cccc(Nc2ccc3ccccc3c2)c1` it was 87.9%; in that of `CCN(CC)CCOc1ccc2c(c1O)C(=O)c1ccccc1C2=O`, 77.6%. Turning to `S=C(SSC(=S)N(c1ccccc1)c1ccccc1)N(c1ccccc1)c1ccccc1`, the growth was 100%. On the same count and under the same terms, in the case of `CN1CCN(CC(=O)Nc2cccc(-n3cc(-c4ccncc4)c(-c4ccc(Cl)c(O)c4)n3)c2)CC1` it was 55.9%.
